TDP1 cell CPT: qHTS for Inhibitors of human tyrosyl-DNA phosphodiesterase 1 (TDP1): qHTS in cells in presence of CPT | chicken DT40 Tdp1-/-;hTDP1 cells + 20 nM CPT, ATP luminescence, 48 h | 420,000 compounds, 12% hits | Potency, µM (titrated, usually from 46.2 µM), inactives show top-dose activity change, negative = growth inhibition, usual class: inhibitors; further: nearly all actives have a fitted effect of over 55% in size
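Cell growth measured by CellTiter-Glo luminescence after a minimum 48 h, 37 C compound exposure with 20 nM CPT in Tdp1-knockout DT40 cells stably expressing hTDP1, seeded 400/well; qHTS titration format.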
DT40 TDP1 no CPT: qHTS for Inhibitors of human tyrosyl-DNA phosphodiesterase 1 (TDP1): qHTS in cells in absence of CPT | DT40 Tdp1-/- hTDP1 cells, no CPT, ATP luminescence, 48 h | Potency, µM (top dose mostly 46.2 µM), without a hit: top-dose activity change, negative = growth inhibition, usual class: inhibitors | 420,000 compounds, 15% hits; further: nearly all actives have a fitted effect of over 55% in size
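Cells were dispensed at 400 per well, compounds added by pin tool, plates incubated ≥48 hr at 37 °C, then CellTiter-Glo added for 30 min at room temperature before luminescence reading. Line: DT40 Tdp1-/- complemented with hTDP1; camptothecin omitted.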
RORg inh: qHTS for inhibitors of ROR gamma transcriptional activity; Potency, µM (titrated, usually from 53.6 µM), without a hit: at the highest dose activity change, negative = inhibition, most hits filed as inhibitors; Drosophila S2 Gal4-RORgamma UAS-luciferase reporter, 20 h; Nuclear receptor ROR-gamma (Mus musculus), P51450; 310,000 compounds, 5.4% hits; further: nearly all actives have a fitted effect of over 60% in size
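Drosophila S2 cells stably expressing Gal4-DBD/mouse RORγ fusion under metallothionein promoter plus UAS-luciferase; compound 1 h, then 700 uM CuSO4 induction for 20 h at ambient temperature; inhibition read as reduced luminescence.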
TDP1 block: qHTS Assay for Inhibitors of Tyrosyl-DNA Phosphodiesterase (TDP1). Tyrosyl-DNA phosphodiesterase 1 (Homo sapiens), Q9NUW8. recombinant TDP1, AlphaScreen DNA substrate cleavage. Potency, µM (doses to about 130 µM), for inactives: at the top dose activity change, negative = inhibition, usual class: inhibitors. 350,000 compounds, 0.28% hits. AID 485290, 2010; further: nearly all actives have a fitted effect of over 40% in size
Target sequence (Q9NUW8 whole entry, looked up): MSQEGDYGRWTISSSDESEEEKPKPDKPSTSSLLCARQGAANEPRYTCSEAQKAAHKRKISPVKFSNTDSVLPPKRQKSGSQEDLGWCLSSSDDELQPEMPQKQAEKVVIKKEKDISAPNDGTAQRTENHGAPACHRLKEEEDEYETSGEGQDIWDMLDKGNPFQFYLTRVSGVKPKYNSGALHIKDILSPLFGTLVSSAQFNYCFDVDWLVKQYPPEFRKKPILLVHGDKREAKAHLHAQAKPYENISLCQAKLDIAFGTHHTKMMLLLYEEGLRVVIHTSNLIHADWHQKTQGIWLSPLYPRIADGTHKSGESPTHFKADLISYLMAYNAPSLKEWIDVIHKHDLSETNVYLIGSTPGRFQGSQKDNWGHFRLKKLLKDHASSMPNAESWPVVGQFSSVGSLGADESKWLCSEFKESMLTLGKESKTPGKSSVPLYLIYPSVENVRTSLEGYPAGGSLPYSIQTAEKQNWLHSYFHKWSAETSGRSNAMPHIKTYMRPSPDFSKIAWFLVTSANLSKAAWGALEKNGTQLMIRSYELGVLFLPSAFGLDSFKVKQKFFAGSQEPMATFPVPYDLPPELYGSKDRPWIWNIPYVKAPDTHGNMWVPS
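Compounds were preincubated with Tdp1 (1 nM final) for 15 min at room temperature before substrate (15 nM final) started a 5 min reaction; beads (10 ug/ml final) were then added for 10 min before AlphaScreen detection.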
VP16 counter: VP16 counterscreen qHTS for inhibitors of ROR gamma transcriptional activity; Drosophila S2 Gal4-VP16 UAS-luciferase, luminescence, 20 h; Potency, µM (doses to about 53.6 µM), without a hit: at the highest dose activity, negative = inhibition, actives largely listed as inhibitors; 310,000 compounds, 3.5% hits; AID 2546, 2010;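 further: Gal4-VP16 expression switched on by copper sulfate through the metallothionein promoter; nearly all actives have a fitted effect of over 50% in size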
An asterisk follows results filed as active; ? = inconclusive; . = not tested or not shown; ! = not confirmed by another sample; [ ] = another dose, or the depositor's remark. Compounds with a hit are over-represented: about 19% of the library has one in this group of screens. The call rests on the fitted dose curve; in most records, active means well fitted curve in the direction sought with a large enough effect; inconclusive means small, poorly fitted or top-dose-only effect, or another doubt; inactive means no such curve, though single readings can be large; an effect the other way counts as inactive or inconclusive. On the % scale 0 is the no-effect control and ±100 the full control effect; potency means the concentration at half of the fitted maximal effect.

SMILES	TDP1 cell CPT	DT40 TDP1 no CPT	RORg inh	TDP1 block	VP16 counter
Cc1ccc(NC(=O)c2ccc(S(=O)(=O)N3CC(C)CC(C)C3)cc2)cc1S(=O)(=O)N1CCOCC1 (stereo not drawn)	16.4µM*	7.31µM*	.	.	.
C=CCNC(=O)c1c[nH]c2ccc(S(=O)(=O)N(C)c3ccc(OCC)cc3)cc2c1=O	20.6µM*	20.6µM*	?	.	-8.2%
Fc1ccc(Nc2ncnc3c2nc2n3CCCC2)cc1	-13.6%	?	.	5.0%	.
O=C(NC(=S)Nc1nc(-c2ccccc2)cs1)c1cccs1	13.3%	-5.0%	-0.7%	-5.5%	-9.4%
CC(Cc1cccs1)NC(=S)Nc1ccc(Cl)cc1 (stereo not drawn)	?	?	7.08µM*	3.5%	14.1µM*
Cc1ccc(-n2ncc(C(=O)NCCN3CCC(Cc4ccccc4)CC3)c2C2CCN(C(=O)OC(C)(C)C)CC2)cc1	4.61µM*	2.91µM*	.	0.0%	.
CCNC(=O)/C=C1\NC(C)(C)Cc2c1ccc1ccccc21	?	20.6µM*	4.7%	-5.6%	10.1%
COCCOC(=O)C(CC(=O)O)NCc1ccco1 (stereo not drawn)	0.7%	10.9%	9.8%	2.7%	5.1%
CCCCc1c(C)nc(N)[nH]c1=O	-113.2%	10.8%	-17.4%	-1.9%	-7.8%
CN(C)c1ccc(N=NS(=O)(=O)O)cc1	21.7µM*	24.3µM*	-6.2%	14.4%	-0.1%
COc1ccc(-c2cn[nH]c2-c2ccc(OC)cc2O)cc1	?	?	?	.	20µM*
Cc1cccc(C(=O)C2CCOC(C)(C)C2)c1 (stereo not drawn)	24.0%	15.0%	-0.5%	0.0%	3.9%
O[C@H]1CN(CC2CCCCC2)[C@@H](c2ccccc2)C[C@@H]1n1cc(C2CC2)nn1	-21.7%	?	.	.	.
CCOn1c(=O)c(-c2ccc(C)cc2)[n+]([O-])c2ccccc21	4.9%	10.9%	-5.3%	.	-10.4%
CCCCc1cc(=O)oc2cc(O)cc(O)c12	2.7%	9.2µM*	-37.7%	-2.7%	22.4µM*
COc1ccc(CN2C(=O)COc3ccccc3C2c2nc3ccccc3[nH]2)cc1 (stereo not drawn)	-22.0%	-6.2%	.	.	.
Cc1nc2cnc(N3CCOCC3)nc2n(CCC#N)c1=O	?	-11.6%	0.3%	.	-5.1%
CC(SCc1ccccc1)C(=O)NN=C1CCN(C)CC1 (stereo not drawn)	-25.1%	-11.0%	7.08µM*	5.3%	23.5%[0.365 µM]
COc1ccc(NC(=O)C2(C)Cc3c(-c4ccc(N(C)C)cc4)ccnc3O2)cc1 (stereo not drawn)	29.1µM*	?	.	.	.
COCCNc1nc(Nc2ccc(F)cc2)c2sccc2n1	18.4µM*	11.6µM*	.	.	.
COC(=O)c1cc(C)sc1NC(=O)CN1CCN(C(=O)C2CCCO2)CC1 (stereo not drawn)	6.1%	-15.2%	10µM*	-2.9%	?
COCc1ccc(C(=O)N2CCCC(Nc3ccc4c(c3)OCCO4)C2)o1 (stereo not drawn)	-2.3%	-8.3%	63.8%	6.0%[56.1 µM]	-3.5%
NS(=O)(=O)c1ccc(CCNC(=O)c2ccc(C#CC3(O)CCCCC3)cc2)cc1	20.6µM*	2.59µM*	20.4%	-2.3%	-21.1%
COc1ccc(C(C)=O)cc1COC(=O)Cc1n[nH]c(=O)c2ccccc12	?	?	3.5%	-1.9%	1.2%
CC(C)OC(=O)CC(=O)CSc1nc2c(c(-c3cccs3)c1C#N)CCC2	-27.1%	?	14.2%	-2.7%	?
SMILES	TDP1 cell CPT	DT40 TDP1 no CPT	RORg inh	TDP1 block	VP16 counter
Cc1ccc(NS(=O)(=O)c2cccc(C(=O)NCC(c3ccc(F)cc3)N3CCOCC3)c2)cc1 (stereo not drawn)	29.1µM*	16.4µM*	.	8.6%	.
COc1cccc(OC)c1-c1nn2c(-c3cc(-c4ccccc4)n[nH]3)nnc2s1	18.4µM*	?	0.3%	-7.8%	-14.3%
O=C(COc1ccccc1)NCCn1ccc2ccccc21	-26.0%	-7.7%	5.0%	0.0%	-2.0%
COc1ccc(CC(=O)Nc2ccc(OC)nc2)cc1	3.8%	21.4%	31.1%	5.3%	20.1%
COc1ccc(S(=O)(=O)N2CCCCCC2)cc1C(=O)N1CCN(c2ccccc2C)CC1	?	20.6µM*	.	2.7%	.
COc1ccccc1NC(=O)Nc1nc(CC(=O)NCc2ccccn2)cs1	?	25.9µM*	.	.	.
CNC(=S)Nc1cc(C(F)(F)F)ccc1Cl	-1.1%	9.3%	-21.4%	1.1%	2.1%
Cc1ccc(Cc2nc3ccccc3nc2SCC(=O)N2CCN(c3ccccc3F)CC2)cc1	?	?	.	-2.7%	.
CC(C)CC(=O)NC(=S)Nc1nc(-c2ccccc2)cs1	?	?	6.31µM*	1.4%	5.62µM*
COc1ccc(N2CCN(CCCn3ccc(NC(=O)OCc4ccccc4)nc3=O)CC2)cc1	23.1µM*	11.6µM*	.	.	.
Cc1ccc(NC(=O)C(Nc2ccccc2)c2ccccc2)cc1 (stereo not drawn)	0.0%	-1.5%	-14.5%[10 µM]	0.0%	-3.3%
CC1CC(C)CN(S(=O)(=O)c2ccc(NC(=O)c3ccc(=O)[nH]c3)cc2)C1 (stereo not drawn)	3.26µM*	2.91µM*	.	-3.7%	.
CC(=O)Nc1ccc(NC(=O)c2cccc3ccccc23)cc1	4.4%	-9.1%	-11.0%	.	-1.6%
CNC(=S)N/N=C(\C)c1cccc([N+](=O)[O-])c1	1.3µM*	2.91µM*	3.55µM*	2.7%	4.47µM*
Cc1ccc2nsnc2c1S(=O)(=O)N(CCO)Cc1cc2cc3c(cc2[nH]c1=O)OCCO3	-20.7%	-29.0%	42.1%	3.2%	9.3%
